Data on 60 molecules can be found in PubChem BioAssay AID624255 (Broad Institute, 2012).

SMILES strings stand for the structures. Where “and” joins values, the source holds several entries; their conditions need not be identical. Equal entries are not always repeated. Out of some 77,000 compounds screened, about 4,600 (6%) were called active. Another 1% or so got no clear call; they are omitted.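 How the source made its calls: active means mean inhibition above about 93%, with at least 55% of replicates each passing it (limit read from the data, passing the limit was not always enough); inconclusive means only one of those two conditions holds; inactive means neither condition holds.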 This excerpt belongs to a sample that is enriched for actives. Some compounds were tested as several samples or in several runs, with calls that do not always agree.

The nature of the test: growth inhibition of T. cruzi in host fibroblasts – cell-based, beta-gal Tulahuen parasites, NIH3T3 host, luminescence, primary screen (AID 624255). The conditions noted are these: T. cruzi beta-gal in NIH3T3, GalScreen luminescence, 90 h; at 8.34 µM; stronger effect = higher value.
`O=C(C1CCOCC1)N1C[C@H]2[C@@H](c3ccccc31)[C@@H](CO)N2Cc1ccccc1F`: the inhibition is -22.5% (inactive).

On to `Cc1noc(C)c1S(=O)(=O)N(C)C[C@@H]1Oc2ccc(NC(=O)Cn3cnnn3)cc2CC(=O)N([C@@H](C)CO)C[C@@H]1C`, for which the inhibition is -16.4% (inactive).

Turning to `C[C@H](CO)N1C[C@H](C)[C@H](CN(C)C)Oc2cc(C#CC3CC3)ccc2S1(=O)=O`, the inhibition is -175% (inactive).

Consider `C/C=C/c1ccc([C@H]2[C@@H](CO)N3CCCCN(C(=O)c4ccc(F)cc4)C[C@@H]23)cc1`, for which the inhibition is 90.9% (inactive).

As to `COc1ccc(NC(=O)N(C)C[C@@H]2Oc3c(NC(=O)NC4CCCCC4)cccc3C(=O)N([C@@H](C)CO)C[C@@H]2C)cc1`, the inhibition is 99.3% (active).

For `Cn1cnc(S(=O)(=O)N2C[C@H](O)COC[C@@H]3O[C@H](CC(=O)NCc4cccc(F)c4)CC[C@H]32)c1`, the inhibition is 34.3% (inactive).

Turning to `C[C@@H]1CCCCO[C@H](CN(C)C(=O)CCC(F)(F)F)[C@H](C)CN([C@H](C)CO)C(=O)c2cc(NS(C)(=O)=O)ccc2O1`, the inhibition was 107% (active).

Regarding `CC=Cc1ccc2n(c1=O)C[C@H]1[C@H](CO)[C@@H](C(=O)NCC3CC3)N(Cc3nccs3)[C@@H]21` (mixture of isomers), the inhibition is -71.1% (inactive).

On to `CC=Cc1ccc2n(c1=O)C[C@@H]1[C@@H](CO)[C@H](C(=O)NCC(F)(F)F)N(CCc3ccccc3)[C@H]21` (mixture of isomers), for which the inhibition was 47.7% (inactive).

Turning to `C[C@@H]1CN([C@@H](C)CO)S(=O)(=O)c2ccc(-c3ccncc3)cc2O[C@@H]1CN(C)C(=O)C1CCC1`, the inhibition is 76.2% (inactive).

In the case of `C[C@H](CO)N1C[C@H](C)[C@H](CN(C)C(=O)C2CCCCC2)Oc2ncc(C#Cc3cccc(F)c3)cc2C1=O`, the inhibition was 120% (active).

`CC(=O)NC[C@@H]1[C@@H](c2ccc(-c3ccccc3F)cc2)[C@@H](CO)N1C(=O)C1CC1`: the inhibition was 108% (active).

Regarding `CC(C)NC(=O)N1CCCCN2[C@@H](CO)[C@@H](c3ccc(C#Cc4ccccc4)cc3)[C@@H]2C1`, the inhibition is 80.4% (inactive).

`C[C@H](CO)N1C[C@H](C)[C@@H](CN(C)C(=O)c2ccncc2)Oc2ncc(-c3ccncc3)cc2C1=O`: the inhibition was 4.66% (inactive).

On to `Cc1noc(C)c1NC(=O)Nc1ccc2c(c1)C(=O)N([C@H](C)CO)C[C@H](C)[C@@H](CN(C)S(C)(=O)=O)OCCCC[C@H](C)O2`, for which the inhibition is 11.5% (inactive).

Take `Cc1noc(C)c1NC(=O)Nc1ccc2c(c1)C(=O)N([C@@H](C)CO)C[C@@H](C)[C@H](CN(C)C(=O)Nc1ccc(C(F)(F)F)cc1)OCCCC[C@@H](C)O2`: the inhibition is 27.1% (inactive).

As for `Cc1cccc(-c2ccc([C@@H]3[C@H](CO)N4CCCCN(Cc5ccncc5)C[C@@H]34)cc2)c1`, the inhibition was 92% (inactive).

As to `COc1cccc(-c2ccc3c(c2)[C@H]2[C@H](CCN2C(=O)c2ccc(F)cc2)[C@@H](CO)N3)c1`, the inhibition was 32.4% (inactive).

`C[C@H]1CCCCO[C@H](CN(C)Cc2ccccc2)[C@@H](C)CN([C@@H](C)CO)C(=O)c2cc(NC(=O)c3ccccc3)ccc2O1`: the inhibition was 102% (active).

Take `C[C@@H]1CN([C@H](C)CO)S(=O)(=O)c2ccc(C#C[C@@H](C)O)cc2O[C@@H]1CN(C)Cc1ccc(-c2ccccc2)cc1`: the inhibition was 73.7% (inactive) and 125% (active).

On to `CC(C)C#Cc1cnc2c(c1)C(=O)N([C@H](C)CO)C[C@@H](C)[C@H](CN(C)Cc1ccccc1)O2`, for which the inhibition was -6.87% (inactive).

As for `CC(C)C#Cc1ccc2c(c1)O[C@@H](CN(C)CC1CCOCC1)[C@H](C)CN([C@H](C)CO)S2(=O)=O`, the inhibition is 91.2% (inactive).

Take `Cc1noc(C)c1S(=O)(=O)N(C)C[C@@H]1OCCCC[C@@H](C)Oc2ccc(NC(=O)c3ccccc3)cc2C(=O)N([C@@H](C)CO)C[C@@H]1C`: the inhibition is 14.7% (inactive).

As for `CCCC#Cc1cnc2c(c1)C(=O)N([C@H](C)CO)C[C@@H](C)[C@@H](CN(C)C(=O)Nc1ccccc1F)O2`, the inhibition was 11.2% (inactive).

With `Cc1ccc(S(=O)(=O)Nc2ccc3c(c2)C(=O)N([C@H](C)CO)C[C@@H](C)[C@H](CN(C)S(=O)(=O)c2ccc(C)cc2)OCCCC[C@@H](C)O3)cc1`, the inhibition is 89.1% (inactive).

In the case of `O=C(Cc1ccccc1)N1CC[C@@H]2[C@H](CO)Nc3ccc(-c4ccccc4)cc3[C@@H]21`, the inhibition is 81.9% (inactive).

Regarding `C[C@@H]1CCCCO[C@@H](CN(C)C(=O)Nc2ccc(F)cc2)[C@H](C)CN([C@H](C)CO)C(=O)c2cc(NC(=O)Nc3cccc4ccccc34)ccc2O1`, the inhibition is 108% (active).

Consider `CC(C)NC(=O)N(C)C[C@H]1OCCCC[C@H](C)Oc2ccc(NS(=O)(=O)c3ccc(Cl)cc3)cc2C(=O)N([C@@H](C)CO)C[C@H]1C`, for which the inhibition was -6.73% (inactive).

Regarding `CN1c2ccc(-c3ccccc3)cc2[C@@H]2[C@@H](CCN2C(=O)NC2CCCC2)[C@H]1CO`, the inhibition is 6.51% (inactive).

For `COc1ccc(NC(=O)N(C)C[C@@H]2OCCCC[C@@H](C)Oc3ccc(NS(=O)(=O)c4cn(C)cn4)cc3C(=O)N([C@@H](C)CO)C[C@H]2C)cc1`, the inhibition is 18.4% (inactive).

`O=C(Cc1ccccn1)NCC[C@H]1CC[C@H](NS(=O)(=O)c2ccccc2)[C@@H](CO)O1`: the inhibition was 44.9% (inactive).

Turning to `CCCC#Cc1ccc([C@H]2[C@@H](CO)N3CCCCN(S(=O)(=O)CC)C[C@H]23)cc1`, the inhibition was 65.9% (inactive).

As to `CN1C(=O)c2cc(NS(C)(=O)=O)ccc2OC[C@@H]2O[C@@H](CC(=O)NCc3ccc(-c4ccccc4)cc3)CC[C@H]21`, the inhibition was 6.8% (inactive).

Turning to `CC(C)NC(=O)N1CCCCN2[C@H](CO)[C@H](c3ccc(C#C[C@H](C)O)cc3)[C@H]2C1`, the inhibition is 90.4% (inactive).

As for `COc1ccccc1S(=O)(=O)N[C@@H]1CC[C@H](CC(=O)N2CCOCC2)O[C@@H]1CO`, the inhibition was 16.9% (inactive).

In the case of `C[C@@H]1CCCCO[C@H](CN(C)CC2CCCCC2)[C@H](C)CN([C@H](C)CO)C(=O)c2cc(NC(=O)Nc3ccc(F)cc3)ccc2O1`, the inhibition was 71.7% (inactive).

Take `CCC(=O)N(C)C[C@@H]1Oc2cc(-c3ccccc3OC)ccc2S(=O)(=O)N([C@H](C)CO)C[C@H]1C`: the inhibition is 52.7% (inactive).

As to `COCC#Cc1ccc2c(c1)O[C@@H](CN(C)C(C)=O)[C@H](C)CN([C@H](C)CO)S2(=O)=O`, the inhibition is -30.8% (inactive).

For `C[C@@H]1CCCCO[C@@H](CN(C)Cc2ccc3c(c2)OCO3)[C@@H](C)CN([C@@H](C)CO)C(=O)c2cc(NC(=O)Nc3ccccc3)ccc2O1`, the inhibition is 99.9% (active).

With `CCCC#Cc1ccc2c(c1)O[C@@H](CN(C)C(=O)CC)[C@H](C)CN([C@H](C)CO)S2(=O)=O`, the inhibition was 68.6% (inactive).

In the case of `C[C@@H]1CN([C@H](C)CO)C(=O)Cc2cc(N(C)C)ccc2O[C@H]1CN(C)S(C)(=O)=O`, the inhibition was -46% (inactive).

Turning to `C[C@@H]1CCCCO[C@@H](CN(C)Cc2ccccc2)[C@H](C)CN([C@H](C)CO)C(=O)c2cc(NC(=O)Nc3cccc4ccccc34)ccc2O1`, the inhibition is 112% (active).

On to `COc1cccc(S(=O)(=O)N2C[C@@H](O)COC[C@H]3O[C@@H](CC(=O)N4CCOCC4)CC[C@@H]32)c1`, for which the inhibition was 22.5% (inactive).

Take `CC(C)CC#Cc1ccc2c(c1)O[C@@H](CN(C)C(=O)Nc1ccccc1F)[C@@H](C)CN([C@@H](C)CO)S2(=O)=O`: the inhibition is 83.3% (inactive).

Consider `COCC(=O)Nc1ccc2c(c1)C(=O)N(C)C[C@H](OC)[C@@H](C)CN(C(=O)Cc1cccnc1)[C@@H](C)CO2`, for which the inhibition is -9.25% (inactive).

Turning to `N#C[C@@H]1[C@@H](c2ccccc2)[C@@H](CO)N1C(=O)c1cc(Cl)cc(Cl)c1`, the inhibition is 90.7% (inactive).

As to `C[C@@H]1CN([C@H](C)CO)S(=O)(=O)c2ccc(-c3ccccc3)cc2O[C@H]1CN(C)C(=O)C1CCC1`, the inhibition is 55% (inactive).

On to `OC[C@@H]1[C@H](c2ccc(C#CC3(O)CCCC3)cc2)[C@H]2CN(Cc3cncnc3)CCCCN12`, for which the inhibition was 101% (active).

With `C[C@@H]1CN([C@H](C)CO)S(=O)(=O)c2ccc(-c3ccncc3)cc2O[C@@H]1CN(C)C(=O)Nc1ccc(C(F)(F)F)cc1`, the inhibition is 82.6% (inactive).

Turning to `C[C@H](CO)N1C[C@H](C)[C@@H](CN(C)C(=O)Nc2cc(F)ccc2F)Oc2cc(C#CC3CC3)ccc2S1(=O)=O`, the inhibition was 114% (active).

Regarding `O=C(C[C@@H]1CC[C@H]2[C@@H](COC[C@@H](O)CN2C(=O)c2ccc3c(c2)OCO3)O1)NC1CCCC1`, the inhibition is 27% (inactive).

As to `COc1ccc(NC(=O)Nc2ccc3c(c2)C(=O)N([C@H](C)CO)C[C@@H](C)[C@H](CN(C)Cc2ccc(Cl)c(Cl)c2)OCCCC[C@@H](C)O3)cc1`, the inhibition was 126% (active).

`Cc1ccc(S(=O)(=O)Nc2ccc3c(c2)C(=O)N([C@@H](C)CO)C[C@@H](C)[C@H](CN(C)Cc2ccncc2)O3)cc1`: the inhibition was 5.91% (inactive).

Consider `CC(=O)N1C[C@@H]2[C@H](c3ccccc31)[C@H](CO)N2C(=O)Nc1ccc(F)cc1`, for which the inhibition was -6.85% (inactive).

With `O=C([C@H]1[C@H](CO)[C@H]2Cn3c(ccc(-c4ccccc4)c3=O)[C@@H]1N2Cc1cccnc1)N1CCOCC1`, the inhibition was 28.9% (inactive).

Turning to `COc1cccc(C#Cc2cnc3c(c2)C(=O)N([C@@H](C)CO)C[C@H](C)[C@@H](CN(C)C(C)=O)O3)c1`, the inhibition is -12.9% (inactive).

With `CC(=O)N(C)C[C@H]1Oc2cc(C#CC3CC3)ccc2S(=O)(=O)N([C@H](C)CO)C[C@@H]1C`, the inhibition was 21.1% (inactive).

Consider `O=S(=O)(c1ccccc1)N1CCCCN2[C@H](C1)[C@H](c1ccc(-c3ccccc3)cc1)[C@@H]2CO`, for which the inhibition was 94.7% (inactive).

`COCC(=O)N1CC[C@H]2[C@H](CO)Nc3ccc(-c4ccc(C(=O)N(C)C)cc4)cc3[C@H]21`: the inhibition was 90.6% (inactive).

With `O=C(C[C@@H]1C[C@@H]2c3cc(NC(=O)c4ccc5c(c4)OCO5)ccc3O[C@@H]2[C@@H](CO)O1)NCc1ccc(Cl)cc1`, the inhibition was 97.9% (active).
